Drawing on PubChem BioAssay (NCATS), this text covers outcome, max response and Potency for 21 compounds.

What all share (test): Cytotoxic Profiling of Annotated Libraries Using Quantitative High-Throughput Screening (AID 1296008); also: nearly all actives have a fitted effect of over 60% in size
Holding throughout (details): Five cell lines viability, CellTiter-Glo ATP luminescence, 48-72 h; max response: stronger effect = lower value
On the technique in general: In ATP-based viability assays light output follows the ATP content of the culture.

Assay [1] relates to CRL-7250. The procedure, abridged: (§1)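 Compounds were pin-transferred onto cells and incubated 48 or 72 hr at 37 degree Celsius, 95% humidity. CellTiter-Glo was added, plates sat 10 min at room temperature, then ATP-coupled luminescence was imaged as the viability read-out.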
Assay [2] has as its system HEK293. The method in brief: as §1
Assay [3] deals with HaCat. The procedure, abridged:
as §1

For assay [4], the system named is KB-3-1. The method in brief:
as §1

The test system of assay [5] is NIH3T3. The method in brief: as §1

Inconclusive results are not listed. Values without a mark were called inactive. Activity calls are given as the source filed them. Calls follow the shape of the dose curve; as a rule, active = well fitted inhibition curve with a large enough effect; inconclusive = small, poorly fitted or top-dose-only effect; inactive = flat fitted curve, though single readings scatter.
% is scaled to controls: 0 for no effect and ±100 for the full control effect; potency is read from the fitted curve at half-maximal effect.

For the compound `C/C(=C\CCC1(C)C2CC3C(C2)C31C)C(=O)O` (stereo not given), the call in assay [1], in assay [3], in assay [4] and in assay [5] was inactive. In assay [2], the max response was -2.35%.

Take `CC(=O)N[C@H]1[C@H](O[C@H]2CC[C@]3(C)C4CC=C5[C@@H]6CC(C)(C)CC[C@]6(C(=O)O)[C@H](O)C[C@@]5(C)[C@]4(C)CC[C@H]3C2(C)C)O[C@H](CO)[C@@H](O)[C@@H]1O` (stereo not given in full): the max response in assay [1] was -7.8%; in assay [2], -6.92%; in assay [4], -6.34%. For the same compound, the compound was classed as inactive in assay [3] and in assay [5].

Consider `COc1ccc(-n2[nH]c3c(cnc4ccccc43)c2=O)cc1`, for which the results for the max response in assay [1], in assay [2] and in assay [5] were 1.83%, -1.19% and 3.94%, respectively. The call in assay [3] and in assay [4] was inactive.

Take `CCC(C)/C=C(C)/C=C/C(=O)C1CCC(O)C(C)(O)C1=O` (stereo not given): the max response in assay [1] was 4.93%; in assay [2], 0.989%; in assay [4], 9.09%. In addition, the call in assay [3] and in assay [5] was inactive.

`COc1cc(C2CC(=O)Nc3c2cc(Br)c2ccccc32)cc(OC)c1OC` (stereo not given): the compound was classed as inactive in assay [1], in assay [3], in assay [4] and in assay [5]. For the same compound, the max response in assay [2] was 1.49%.

On to `CC(O)/C=C/C1(O)C(C)C(O)C(O[C@@H]2O[C@H](CO)[C@@H](O)[C@H](O)[C@H]2O)CC1(C)C` (stereo not given in full), for which the figures for the max response in assay [1], in assay [2] and in assay [4] were -7.69%, -15.2% and 0.447%, respectively. The compound was classed as inactive in assay [3] and in assay [5].

In the case of `CC(=O)c1ccc(O[C@@H]2O[C@H](CO[C@@H]3OC[C@@H](O)[C@H](O)[C@H]3O)[C@@H](O)[C@H](O)[C@H]2O)cc1`, the call in assay [1], in assay [3] and in assay [5] was inactive. The values for the max response in assay [2] and in assay [4] were -1.26% and 4.67%, respectively.

`C=C1CCC2C(C)(C)CC(=O)CC2(C)C1CCC(C)CCO` (stereo not given): the max response in assay [1] is -5.3%; in assay [2] it was 1.61%; in assay [4], 0.95%. In addition, the compound was called inactive in assay [3] and in assay [5].

As for `CCC(C)C(N)C(=O)NCCN1CCOCC1` (stereo not given), the max response is -0.617% in assay [1], 2.51% in assay [2] and 0.0309% in assay [4]. For the same compound, the call in assay [3] and in assay [5] was inactive.

For `O=C(OC1C=C(CO)C2C(OC3OC(CO)C(O)C(O)C3O)OC=CC12O)c1ccc(O)cc1` (stereo not given), the max response in assay [1] is 4.89%; in assay [2], -1.34%; in assay [4] it was 1.12%; in assay [5] it was -4.5%. The compound was classed as inactive in assay [3].

With `C/C=C(/C)C(=O)O[C@H]1C[C@]2(C)O[C@@H]2[C@@H](OC(C)=O)[C@@]2(C)CC[C@@](O)(C(C)C)[C@H]12`, the outcome in assay [1] and in assay [3] was inactive. In addition, the max response in assay [2] was -3.47%; in assay [4], -1.06%; in assay [5] it was -1.87%.

On to `O=C(Nc1cc(-c2ccccc2)nn1-c1ccccc1F)c1ccc([N+](=O)[O-])cc1`, for which the values for the max response in assay [1], in assay [3] and in assay [4] were -9.65%, 2.32% and -2.53%, respectively. For the same compound, the Potency in assay [2] was 23.1 µM (active). The call in assay [5] was inactive.

Turning to `Cn1cc(-c2c[nH]c3ncnc(N4CCOCC4)c23)cn1`, the max response in assay [1] was 0.569%; in assay [2] it was -23.9%. The call in assay [3], in assay [4] and in assay [5] was inactive.

`C=C1C[C@H](O)[C@@H](O)[C@@]2(C)C1[C@@H](O)[C@H]1OC(=O)C3[C@@H](C)[C@@H](O)[C@H](O)C2[C@]31C` (stereo not given in full): the max response is -9.79% in assay [1], 3.52% in assay [2] and -3.92% in assay [3]. Moreover, the compound was called inactive in assay [4] and in assay [5].

Regarding `COc1ccc(O[C@@H]2O[C@H](CO)[C@@H](O)[C@H](O)[C@H]2O)cc1OC`, the call in assay [1], in assay [4] and in assay [5] was inactive. The max response is 3.27% in assay [2] and -16.7% in assay [3].

Take `CC1(C)C2CCC1(C)C(OC(=O)C(O)(CC(=O)O)CC(=O)O)C2` (stereo not given): the compound was called inactive in assay [1], in assay [3] and in assay [4]. The figures for the max response in assay [2] and in assay [5] were -0.502% and 3.45%, respectively.

On to `CC1=C2CC3C(CCC3(C)O)C(C)(O)CC2OC1=O` (stereo not given), for which the max response in assay [1] is -2.15%; in assay [3], 3.12%; in assay [4] it was 6.46%; in assay [5], -16.4%. Moreover, the call in assay [2] was inactive.

As to `CCC/C=C1\OC(=O)C2=C1CCC(O)C2O` (stereo not given), the call in assay [1] and in assay [5] was inactive. Also, the figures for the max response in assay [2], in assay [3] and in assay [4] were 1.42%, 3.9% and 0.969%, respectively.

As for `CC(C)(O)C1OC1C1=CC(=O)C2(C)OC2C1O` (stereo not given), the compound was called inactive in assay [1], in assay [3] and in assay [4]. The max response in assay [2] was -1.71%; in assay [5], 3.09%.

As for `C[C@]12CCC[C@](C)(C(=O)O)C1CCC13CC(CO)C(CCC12)C3` (stereo not given in full), the max response in assay [1] was -1.66%; in assay [2], 2.28%; in assay [3], -11.1%; in assay [4], 8.03%. Moreover, the call in assay [5] was inactive.

Turning to `COc1ccc(CC(=O)NCc2ccccc2-c2ccccc2C(=O)NCCc2cccnc2)cc1`, the values for the max response in assay [1], in assay [2] and in assay [4] were -3.16%, -0.81% and -4.64%, respectively. Further, the result in assay [3] and in assay [5] was inactive.
